# The sample as a whole holds a higher share of the strongest signals than the screen did.
# B1: Gal 7 (Homo sapiens) (protein)
# chain: MSNVPHKSSLPEGIRPGTVLRIRGLVPPNASRFHVNLLCGEEGGSDAALHFNPRLDTSEVVFNSKEGGSWGREESGPGVPFGRGQPFEVLIIASDDGFKAVVGDAQYHHFRHRLPLARVRLVEVGGDVQLDSVRIF
# Legend:
# Experiment in all cases: glycan array binding signal (z-score within array); higher = stronger binding
# Conditions in all cases: glycan notation: IUPAC condensed, linker removed; mutation: R74S
# [1] = molecular target: Gal(b1-4)GlcNAc(b1-3)Gal(b1-4)GlcNAc(b1-3)Gal(b1-4)GlcNAc(b1-3)Gal(b1-4)GlcNAc(b1-2)Man(a1-3)[Gal(b1-4)GlcNAc(b1-3)Gal(b1-4)GlcNAc(b1-3)Gal(b1-4)GlcNAc(b1-3)Gal(b1-4)GlcNAc(b1-2)Man(a1-6)]Man(b1-4)GlcNAc(b1-4)[Fuc(a1-6)]GlcNAc
# Method in brief: (§1)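 Columns mapping to the same glycan were averaged after glycan names were converted to IUPAC-condensed notation. The data come from 3228 arrays in the Consortium for Functional Glycomics database, limited to those with an available protein sequence. Binding is reported as a within-array Z-score averaged across arrays of one protein sequence and across linkers.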
# [2] = molecular target: Gal(b1-4)GlcNAc(b1-3)Gal(b1-4)GlcNAc(b1-3)Gal(b1-4)GlcNAc(b1-3)Gal(b1-4)GlcNAc(b1-2)[Gal(b1-4)GlcNAc(b1-3)Gal(b1-4)GlcNAc(b1-3)Gal(b1-4)GlcNAc(b1-3)Gal(b1-4)GlcNAc(b1-6)]Man(a1-6)[Gal(b1-4)GlcNAc(b1-3)Gal(b1-4)GlcNAc(b1-3)Gal(b1-4)GlcNAc(b1-3)Gal(b1-4)GlcNAc(b1-2)Man(a1-3)]Man(b1-4)GlcNAc(b1-4)[Fuc(a1-6)]GlcNAc
# Method in brief: as §1
# [3] = molecular target: Gal(b1-4)GlcNAc(b1-3)Gal(b1-4)GlcNAc(b1-3)Gal(b1-4)GlcNAc(b1-3)Gal(b1-4)GlcNAc(b1-3)Gal(b1-4)GlcNAc(b1-2)Man(a1-3)[Gal(b1-4)GlcNAc(b1-3)Gal(b1-4)GlcNAc(b1-3)Gal(b1-4)GlcNAc(b1-3)Gal(b1-4)GlcNAc(b1-3)Gal(b1-4)GlcNAc(b1-2)Man(a1-6)]Man(b1-4)GlcNAc(b1-4)GlcNAc
# Method in brief: as §1
# [4] = molecular target: Gal(b1-4)GlcNAc(b1-3)Gal(b1-4)GlcNAc(b1-3)Gal(b1-4)GlcNAc(b1-3)Gal(b1-4)GlcNAc(b1-3)Gal(b1-4)GlcNAc(b1-2)Man(a1-3)[Gal(b1-4)GlcNAc(b1-3)Gal(b1-4)GlcNAc(b1-3)Gal(b1-4)GlcNAc(b1-3)Gal(b1-4)GlcNAc(b1-3)Gal(b1-4)GlcNAc(b1-2)Man(a1-6)]Man(b1-4)GlcNAc(b1-4)[Fuc(a1-6)]GlcNAc
# Method in brief: as §1
# [5] = molecular target: Gal(b1-4)GlcNAc(b1-3)Gal(b1-4)GlcNAc(b1-3)Gal(b1-4)GlcNAc(b1-3)Gal(b1-4)GlcNAc(b1-3)Gal(b1-4)GlcNAc(b1-2)[Gal(b1-4)GlcNAc(b1-3)Gal(b1-4)GlcNAc(b1-3)Gal(b1-4)GlcNAc(b1-3)Gal(b1-4)GlcNAc(b1-3)Gal(b1-4)GlcNAc(b1-6)]Man(a1-6)[Gal(b1-4)GlcNAc(b1-3)Gal(b1-4)GlcNAc(b1-3)Gal(b1-4)GlcNAc(b1-3)Gal(b1-4)GlcNAc(b1-3)Gal(b1-4)GlcNAc(b1-2)Man(a1-3)]Man(b1-4)GlcNAc(b1-4)[Fuc(a1-6)]GlcNAc
# Method in brief: as §1
# [6] = molecular target: GalNAc(b1-3)Gal(a1-4)Gal(b1-4)GlcNAc(b1-3)Gal(b1-4)Glc
# Method in brief: as §1
# [7] = molecular target: GalNAc(b1-3)Gal(a1-6)Gal(b1-4)Glc
# Method in brief: as §1
# [8] = molecular target: GalNAc(b1-4)GlcNAc(b1-3)GalNAc(b1-4)GlcNAc
# Method in brief: as §1
# [9] = molecular target: GlcNAc(b1-3)Fuc
# Method in brief: as §1
# [10] = molecular target: GlcNAc(b1-3)Gal(b1-4)GlcNAc(b1-3)Gal(b1-4)GlcNAc(b1-3)Gal(b1-4)GlcNAc(b1-2)Man(a1-3)[GlcNAc(b1-3)Gal(b1-4)GlcNAc(b1-3)Gal(b1-4)GlcNAc(b1-3)Gal(b1-4)GlcNAc(b1-2)Man(a1-6)]Man(b1-4)GlcNAc(b1-4)[Fuc(a1-6)]GlcNAc
# Method in brief: as §1
# [11] = molecular target: GlcNAc(b1-3)Gal(b1-4)GlcNAc(b1-3)Gal(b1-4)GlcNAc(b1-3)Gal(b1-4)GlcNAc(b1-3)Gal(b1-4)GlcNAc(b1-2)Man(a1-3)[GlcNAc(b1-3)Gal(b1-4)GlcNAc(b1-3)Gal(b1-4)GlcNAc(b1-3)Gal(b1-4)GlcNAc(b1-3)Gal(b1-4)GlcNAc(b1-2)Man(a1-6)]Man(b1-4)GlcNAc(b1-4)[Fuc(a1-6)]GlcNAc
# Method in brief: as §1
# [12] = molecular target: GlcNAc(b1-3)[GlcNAc(b1-6)]Gal(b1-4)GlcNAc
# Method in brief: as §1
# [13] = molecular target: GlcNAc(b1-4)GlcNAc
# Method in brief: as §1
# [14] = molecular target: GlcNAc(b1-4)GlcNAc(b1-4)GlcNAc(b1-4)GlcNAc(b1-4)GlcNAc
# Method in brief: as §1
# [15] = molecular target: Man(a1-2)Man(a1-6)[Man(a1-3)]Man(a1-6)[Man(a1-2)Man(a1-2)Man(a1-3)]Man
# Method in brief: as §1
# [16] = molecular target: Neu5Ac(a2-3)Gal(b1-3)GalNAc(b1-4)[Neu5Ac(a2-3)]Gal(b1-4)Glc
# Method in brief: as §1
# [17] = molecular target: Neu5Ac(a2-3)Gal(b1-3)GlcNAc(b1-3)GalNAc
# Method in brief: as §1
# [18] = molecular target: Neu5Ac(a2-3)Gal(b1-3)[GlcNAc(b1-6)]GalNAc
# Method in brief: as §1
# [19] = molecular target: Neu5Ac(a2-3)Gal(b1-4)GlcNAc
# Method in brief: as §1
# [20] = molecular target: Neu5Ac(a2-3)Gal(b1-4)GlcNAc(b1-2)Man
# Method in brief: as §1
# [21] = molecular target: Neu5Ac(a2-3)Gal(b1-4)GlcNAc(b1-2)Man(a1-3)[GlcNAc(b1-4)][Neu5Ac(a2-3)Gal(b1-4)GlcNAc(b1-2)Man(a1-6)]Man(b1-4)GlcNAc(b1-4)GlcNAc
# Method in brief: as §1
# [22] = molecular target: Neu5Ac(a2-6)Gal(b1-4)GlcNAc(b1-2)Man(a1-3)[Man(a1-6)]Man(b1-4)GlcNAc(b1-4)GlcNAc
# Method in brief: as §1
# [23] = molecular target: Neu5Ac(a2-6)Gal(b1-4)GlcNAc(b1-2)[Neu5Ac(a2-6)Gal(b1-4)GlcNAc(b1-4)]Man(a1-3)[GlcNAc(b1-4)][Neu5Ac(a2-6)Gal(b1-4)GlcNAc(b1-2)[Neu5Ac(a2-6)Gal(b1-4)GlcNAc(b1-6)]Man(a1-6)]Man(b1-4)GlcNAc(b1-4)GlcNAc
# Method in brief: as §1
# [24] = molecular target: Neu5Gc(a2-3)Gal(b1-4)GlcNAc(b1-3)Gal(b1-4)GlcNAc(b1-2)Man(a1-3)[Neu5Gc(a2-3)Gal(b1-4)GlcNAc(b1-3)Gal(b1-4)GlcNAc(b1-2)Man(a1-6)]Man(b1-4)GlcNAc(b1-4)GlcNAc
# Method in brief: as §1
# [25] = molecular target: Neu5Gc(a2-3)Gal(b1-4)[Fuc(a1-3)]GlcNAc
# Method in brief: as §1
binder,measurement,setting,value
B1,glycan array binding signal (z-score),[1],4.17
same,glycan array binding signal (z-score),[2],4.03
same,glycan array binding signal (z-score),[3],7.44
same,glycan array binding signal (z-score),[4],4.13
same,glycan array binding signal (z-score),[5],4.35
same,glycan array binding signal (z-score),[6],-0.451
same,glycan array binding signal (z-score),[7],-0.396
same,glycan array binding signal (z-score),[8],0.573
same,glycan array binding signal (z-score),[9],0.85
same,glycan array binding signal (z-score),[10],4.14
same,glycan array binding signal (z-score),[11],2.87
same,glycan array binding signal (z-score),[12],-0.632
same,glycan array binding signal (z-score),[13],-0.382
same,glycan array binding signal (z-score),[14],-0.329
same,glycan array binding signal (z-score),[15],-0.26
same,glycan array binding signal (z-score),[16],-0.265
same,glycan array binding signal (z-score),[17],-0.585
same,glycan array binding signal (z-score),[18],-0.436
same,glycan array binding signal (z-score),[19],-0.58
same,glycan array binding signal (z-score),[20],0.603
same,glycan array binding signal (z-score),[21],-0.325
same,glycan array binding signal (z-score),[22],-0.264
same,glycan array binding signal (z-score),[23],-0.265
same,glycan array binding signal (z-score),[24],1.39
same,glycan array binding signal (z-score),[25],-0.084

# Reference: the supplement of paper PMC8728848
